Data on 10 compounds can be found in PubChem BioAssay.

The source made the active and inactive calls.

A short description of assay [1]: E. coli DRC41 culture turbidity changes, primary screen, E. coli filamentation inducer project, strain DRC41, OD650, 48 h (AID 1152).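 Note: E. coli MC1000 strain DRC41 lacking acrAB efflux pump and sulA.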 Conditions: E. coli DRC41 (acrAB sulA), higher = more signal, called active from +8 up or from −8 down.
Assay [2] is described as follows: small-molecule binders of probe aLefty1, primary screen, biochemical, small-molecule microarray, 635/667 nm fluorescence (AID 1153).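 Note: score merges spot fluorescence with signal-to-noise ratio from the scanned slide images.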 Conditions: higher = more signal.
A short description of assay [3]: PSAC antagonists in infected red cells, primary screen, cell-based, P. falciparum Indochina, OD700, 1 h (AID 1154). The following applies: P. falciparum Indochina infected RBC osmotic lysis, higher = more signal, called active from +8 up or from −8 down.
The nature of assay [4]: PSAC antagonists in infected red cells, primary screen, cell-based, P. falciparum Indochina, OD700, 2 h (AID 1155).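 Note: lysis reports solute entry through the parasite surface anion channel PSAC; channel blockers reduce lysis of infected cells.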 Conditions: P. falciparum Indochina infected erythrocytes, osmotic lysis OD700; higher = more signal, called active from +8 up or from −8 down.
Assay [5] is described as follows: osmotic lysis modulators in infected erythrocytes, primary screen, PSAC antagonist project, cell-based, P. falciparum Indochina, OD700, 3 h (AID 1156). The following applies: higher = more signal, called active from +8 up or from −8 down.
Assay [6] can be described thus: PSAC antagonists in infected red cells, primary screen, cell-based, P. falciparum Indochina, OD700, 18 h (AID 1157). Conditions: P. falciparum Indochina infected erythrocytes, osmotic lysis OD700, 18 h; higher = more signal, called active from +8 up or from −8 down.
A short description of assay [7]: modulators of S6 phosphorylation in cells, primary screen, cell-based, A549, cytoblot, luminescence, serum-stimulated (AID 1158).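 Note: serum-stimulated A549 lung adenocarcinoma cells; signal is phosphorylated S6 detected by cytoblot immunostaining with HRP secondary.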 Conditions: A549 phospho-S6 cytoblot, 5 h, higher = more signal.
Assay [8] deals with NADPH oxidase 2 (Homo sapiens) (UniProt P04839). In words: NOX2-dependent H2O2 signal modulators, primary screen, NOX inhibitor project, cell-based, HEK293-NOX2, PMA-stimulated, Amplex Red fluorescence (AID 1159). Note: test concentration not given here. Conditions: 45 min, higher = more signal, called active from +8 up or from −8 down.
Assay [9] concerns the target NADPH oxidase 4 (Homo sapiens) (UniProt Q9NPH5). In words: NOX4-dependent H2O2 signal modulators, primary screen, NOX inhibitor project, cell-based, HEK293-NOX4, tetracycline-induced, Amplex Red fluorescence (AID 1160). Conditions: 45 min, higher = more signal, called active from +8 up or from −8 down.
In assay [10] the target is NADPH oxidase 5 (Homo sapiens) (UniProt Q96PH1). Put plainly: NOX5-dependent H2O2 signal modulators, primary screen, NOX inhibitor project, cell-based, HEK293-NOX5, Amplex Red fluorescence (AID 1161). Conditions: HEK293-NOX5, ionomycin, 45 min, higher = more signal.
Chain of NADPH oxidase 5 (Homo sapiens) (Q96PH1 whole entry, looked up): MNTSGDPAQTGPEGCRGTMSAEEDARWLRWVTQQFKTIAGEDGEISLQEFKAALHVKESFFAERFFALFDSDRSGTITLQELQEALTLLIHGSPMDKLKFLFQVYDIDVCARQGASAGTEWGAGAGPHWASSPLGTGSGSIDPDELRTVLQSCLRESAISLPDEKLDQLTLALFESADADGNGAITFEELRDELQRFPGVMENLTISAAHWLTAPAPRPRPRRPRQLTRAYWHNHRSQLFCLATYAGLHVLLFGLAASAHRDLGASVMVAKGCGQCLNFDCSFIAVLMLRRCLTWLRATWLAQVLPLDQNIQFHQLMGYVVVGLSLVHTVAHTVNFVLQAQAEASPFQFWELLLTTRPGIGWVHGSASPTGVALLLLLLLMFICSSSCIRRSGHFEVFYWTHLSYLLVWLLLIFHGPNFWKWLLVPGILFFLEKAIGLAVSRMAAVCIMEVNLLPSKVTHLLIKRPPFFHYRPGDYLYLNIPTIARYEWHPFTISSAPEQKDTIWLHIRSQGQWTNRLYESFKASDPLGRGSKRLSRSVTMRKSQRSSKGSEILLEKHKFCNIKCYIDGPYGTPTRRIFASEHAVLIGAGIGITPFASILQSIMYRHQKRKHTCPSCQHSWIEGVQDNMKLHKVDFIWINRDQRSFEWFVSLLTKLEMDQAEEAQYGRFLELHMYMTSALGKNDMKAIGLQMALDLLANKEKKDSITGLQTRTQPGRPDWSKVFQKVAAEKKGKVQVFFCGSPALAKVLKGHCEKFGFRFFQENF

Chain of NADPH oxidase 2 (Homo sapiens) (P04839 whole entry, looked up): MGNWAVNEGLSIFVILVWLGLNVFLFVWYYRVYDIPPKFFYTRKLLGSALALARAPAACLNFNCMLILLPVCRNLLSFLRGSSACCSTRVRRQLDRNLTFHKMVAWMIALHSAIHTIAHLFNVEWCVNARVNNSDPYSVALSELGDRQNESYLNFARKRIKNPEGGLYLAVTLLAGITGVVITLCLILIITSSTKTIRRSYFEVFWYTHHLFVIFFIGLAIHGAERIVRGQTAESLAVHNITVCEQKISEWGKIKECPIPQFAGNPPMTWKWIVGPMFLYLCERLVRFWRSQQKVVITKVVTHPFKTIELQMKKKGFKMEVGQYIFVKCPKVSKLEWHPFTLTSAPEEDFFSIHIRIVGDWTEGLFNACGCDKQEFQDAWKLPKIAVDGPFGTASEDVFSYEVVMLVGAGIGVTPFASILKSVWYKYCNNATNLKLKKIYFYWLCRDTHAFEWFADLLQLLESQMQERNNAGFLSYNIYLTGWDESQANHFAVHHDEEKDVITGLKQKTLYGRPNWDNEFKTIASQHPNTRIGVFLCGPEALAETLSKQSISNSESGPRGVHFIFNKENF
Chain of NADPH oxidase 4 (Homo sapiens) (Q9NPH5 whole entry, looked up): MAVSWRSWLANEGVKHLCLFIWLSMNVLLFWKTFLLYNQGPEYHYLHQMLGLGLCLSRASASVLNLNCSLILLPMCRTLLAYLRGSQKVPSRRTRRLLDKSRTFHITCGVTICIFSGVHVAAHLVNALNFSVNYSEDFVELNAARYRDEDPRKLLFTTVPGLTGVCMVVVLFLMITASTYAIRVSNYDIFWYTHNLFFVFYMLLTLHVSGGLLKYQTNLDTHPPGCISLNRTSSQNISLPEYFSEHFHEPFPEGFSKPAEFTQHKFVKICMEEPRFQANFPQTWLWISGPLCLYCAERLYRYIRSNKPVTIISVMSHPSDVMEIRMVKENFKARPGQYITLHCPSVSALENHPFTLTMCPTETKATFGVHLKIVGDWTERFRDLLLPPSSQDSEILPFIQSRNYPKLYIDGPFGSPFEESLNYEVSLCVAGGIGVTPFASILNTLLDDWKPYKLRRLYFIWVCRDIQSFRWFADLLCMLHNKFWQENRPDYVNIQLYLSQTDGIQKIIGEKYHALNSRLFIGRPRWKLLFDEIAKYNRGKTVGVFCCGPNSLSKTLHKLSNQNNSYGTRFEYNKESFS

As to `COCCOC(=O)N1C(=O)[C@@]2(c3ccccc31)[C@H](C(N)=O)[C@H]1C(=O)O[C@H](c3ccccc3)[C@H](c3ccccc3)N1[C@@H]2c1ccc(O)cc1`, the z-score in assay [1] is 0.912 (inactive); in [3] it was 0.658 (inactive); in [4], -1.28 (inactive); in assay [5], -0.142 (inactive); in [6] it was -2.25 (inactive); in assay [7], 2.74. The results for the z-score in [8], in assay [9] and in assay [10] were -0.339 (inactive), -0.637 (inactive) and -0.534, respectively. The same compound registered a composite z-score in [2] of -0.649.

In the case of `CCC(CC)C(O)C1C=CC2C(=O)N(c3ccccc3)C(=O)C2N1Nc1ccccc1` (stereo not given), the z-score in assay [1] is 0.878 (inactive); in assay [3], 4.73 (inactive); in [4], 0.696 (inactive); in assay [5], 0.301 (inactive); in [6], 0.95 (inactive); in assay [7] it was -0.709. In addition, the z-score in assay [8] was -0.588 (inactive); in [9], -3.29 (inactive); in assay [10], -3.4. The compound further yielded a composite z-score in [2] of 0.947.

For `CCOC(=O)C1=CCC(c2ccc(F)cc2)N(S(=O)(=O)c2ccc(C)cc2)C1` (stereo not given), the z-score was -1 (inactive) in assay [1]; 1.44 (inactive) in assay [3]; 0.952 (inactive) in assay [4]; -0.421 (inactive) in assay [5]; 0.363 (inactive) in assay [6]; -0.566 in [7]. The results for the z-score in [8], in assay [9] and in [10] were 0.396 (inactive), -0.0222 (inactive) and 0.315, respectively. The same compound showed a composite z-score in assay [2] of -0.147.

In the case of `COc1ccc(CCNC(=O)[C@@]2(c3ccc([N+](=O)[O-])cc3)CC(=O)N(CC34CC5CC(CC(C5)C3)C4)[C@@H]2c2ccc(CO)cc2I)cc1`, the z-score in assay [1] is 0.655 (inactive); in [3] it was 16.3 (active); in assay [4], 3.25 (inactive); in assay [5], 3.61 (inactive); in assay [6], 0.838 (inactive); in [7], 3.37. The z-score in [8] was 0.675 (inactive); in [9] it was -4.2 (inactive); in assay [10] it was -3.66. Also, the composite z-score in assay [2] is -0.223.

With `NCCCCCNC(=O)[C@H]1C[C@H]2C(=O)N[C@@H](Cc3ccccc3)C(=O)N2[C@H]1c1cccc(OCCO)c1`, the z-score in [1] is 0.545 (inactive); in assay [3], 3.99 (inactive); in [4] it was 0.812 (inactive); in assay [5], -0.685 (inactive); in assay [6] it was 0.325 (inactive); in [7] it was -0.136. Also, the z-score was 1.38 (inactive) in assay [8], 0.875 (inactive) in assay [9] and 0.434 in assay [10]. The composite z-score in assay [2] is 1.17.

`Cc1ccc(S[C@]2(C(=O)O)CC(=O)N(C(C)C)[C@@H]2c2ccc(CO)cc2)cc1`: the z-score in assay [1] is 1.99 (inactive); in assay [3], 1.05 (inactive); in assay [4] it was -0.354 (inactive); in assay [5], -1.28 (inactive); in assay [6], -0.951 (inactive); in assay [7], 2.66. In addition, the z-score in [8] was 0.149 (inactive); in assay [9], -0.716 (inactive); in assay [10], -0.877. Also, the composite z-score in [2] was -0.668.

Consider `CCOc1cc(C(O)C2C=CC3C(=O)N(c4ccccc4)C(=O)C3N2Nc2ccc(C(C)C)cc2)ccc1O` (stereo not given), for which the z-score was -1.97 (inactive) in [1]; 11.5 (active) in assay [3]; 1.8 (inactive) in [4]; 1.74 (inactive) in assay [5]; 1.42 (inactive) in assay [6]; -0.729 in assay [7]. Besides, the z-score in assay [8] was -3.06 (inactive); in [9] it was -4.82 (inactive); in assay [10], -5.07. This compound also yielded a composite z-score in [2] of 0.469.

Turning to `O=C(NC1CC1)[C@@H]1c2ccccc2C(=O)N(C2Cc3ccccc3C2)[C@H]1c1ccc(CO)cc1`, the z-score in assay [1] was 0.412 (inactive); in assay [3], 2.06 (inactive); in assay [4] it was 0.208 (inactive); in assay [5], 0.531 (inactive); in [6] it was -0.112 (inactive); in [7] it was -0.153. The z-score in assay [8] was 0.0375 (inactive); in assay [9] it was 0.108 (inactive); in assay [10], -0.717. The compound further gave a composite z-score in assay [2] of -0.0377.

With `CO[C@H]1O[C@H](CO)[C@@H](OC(=O)Nc2ccccc2-c2ccccc2)[C@H](OC(=O)Nc2ccccc2-c2ccccc2)[C@@H]1OC(=O)Nc1ccccc1-c1ccccc1`, the z-score in assay [1] is 1.23 (inactive); in assay [3], 1.79 (inactive); in assay [4], 1.44 (inactive); in [5] it was 0.552 (inactive); in assay [6] it was 0.938 (inactive); in assay [7] it was -0.296. Besides, the z-score in [8] is 2.02 (inactive); in [9], 0.114 (inactive); in assay [10], -0.114. Besides, in assay [2], the composite z-score was 0.407.

`COC(=O)[C@@]1(Cc2ccc(OC)cc2)[C@H]2c3cc(C(=O)N(C)C)n(Cc4ccc(C(F)(F)F)nc4)c3C[C@H]2CN1C(=O)c1ccccc1`: the z-score in assay [1] is -0.346 (inactive); in [3], 0.622 (inactive); in [4], 0.315 (inactive); in [5], -0.106 (inactive); in assay [6] it was 0.471 (inactive); in assay [7], -0.154. In addition, the z-score in assay [8] was 0.152 (inactive); in assay [9] it was -1.26 (inactive); in assay [10] it was -1.13. Further, in assay [2], the composite z-score came to 0.301.
